For some assays here: Potency and affinity values are given separately.

Common to all, as to set-up: scale not given: direction of the effect not stated beside the values
The target in experiment [1] is Protein translocase subunit SecA (Escherichia coli (strain K12)) (UniProt P10408). The experiment in a line: Assay to Identify E. coli SecA ATPase Inhibitors. In kind it is functional. The settings on record: 30 µM.
Experiment [2] deals with T1, Ubiquitin-activating enzyme e1, putative (Leishmania donovani (strain BPK282A1)) (UniProt E9BSI1).
T1 sequence (whole entry): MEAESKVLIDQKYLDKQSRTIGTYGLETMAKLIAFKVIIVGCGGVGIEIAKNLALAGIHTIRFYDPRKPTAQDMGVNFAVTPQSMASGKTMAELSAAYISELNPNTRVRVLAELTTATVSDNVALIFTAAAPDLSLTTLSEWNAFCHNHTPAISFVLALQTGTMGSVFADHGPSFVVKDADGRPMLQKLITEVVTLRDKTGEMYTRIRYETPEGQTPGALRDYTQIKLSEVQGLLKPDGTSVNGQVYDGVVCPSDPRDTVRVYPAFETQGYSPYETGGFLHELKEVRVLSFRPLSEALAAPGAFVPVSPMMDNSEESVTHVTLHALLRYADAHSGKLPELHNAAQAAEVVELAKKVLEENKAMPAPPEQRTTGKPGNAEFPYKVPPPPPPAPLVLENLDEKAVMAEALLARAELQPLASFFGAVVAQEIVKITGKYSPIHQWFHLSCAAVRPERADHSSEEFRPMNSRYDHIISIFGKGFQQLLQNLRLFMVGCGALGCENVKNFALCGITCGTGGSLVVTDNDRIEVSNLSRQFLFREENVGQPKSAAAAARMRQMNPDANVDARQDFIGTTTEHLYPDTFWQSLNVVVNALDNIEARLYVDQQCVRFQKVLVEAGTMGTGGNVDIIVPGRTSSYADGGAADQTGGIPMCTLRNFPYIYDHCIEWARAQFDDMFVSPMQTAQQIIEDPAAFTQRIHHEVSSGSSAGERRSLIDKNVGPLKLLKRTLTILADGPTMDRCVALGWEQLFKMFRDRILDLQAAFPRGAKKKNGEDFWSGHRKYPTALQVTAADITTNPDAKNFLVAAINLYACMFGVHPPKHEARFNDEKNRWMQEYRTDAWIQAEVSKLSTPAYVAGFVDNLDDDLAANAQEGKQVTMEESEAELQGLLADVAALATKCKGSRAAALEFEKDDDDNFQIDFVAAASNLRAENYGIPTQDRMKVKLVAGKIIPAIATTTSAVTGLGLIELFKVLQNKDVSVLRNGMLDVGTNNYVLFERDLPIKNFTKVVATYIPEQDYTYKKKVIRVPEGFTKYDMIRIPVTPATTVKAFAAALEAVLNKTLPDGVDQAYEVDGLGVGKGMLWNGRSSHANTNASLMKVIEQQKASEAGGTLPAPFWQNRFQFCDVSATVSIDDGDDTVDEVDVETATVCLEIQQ
The experiment is described as follows: Leishmania donovani Ubiquitin Activating Enzyme (LdE1). In kind it is functional. As to conditions: 30 µM.

For experiment [3], the target named is AMP-activated protein kinase, AMPK (Homo sapiens) (UniProt P54646+O43741+P54619+Q9UGJ0+Q9Y478+Q13131+Q9UGI9). The experiment in a line: AMP-dependent Kinase enzyme assay. An in vitro enzyme assay that detects ADP turnover that is directly proportional to AMPK activity. This uses naive AMPK that is activated during the assay with MK-8722. In kind it is functional. The settings on record: 30 µM.

The target of experiment [4] is Sialic acid-binding Ig-like lectin 9 (Homo sapiens) (UniProt Q9Y336). The experiment in a line: Hs-Siglec9 ALPHAscreen SOP 20170721. As to conditions: 10 µM. On the technique in general: In Alpha technology, singlet oxygen from a donor bead excites a nearby acceptor bead.
In experiment [5] the test system is Trypanosoma cruzi. The experiment in a line: Trypanosoma cruzi phosphomannomutase and mannose-1-phosphate guanylyltransferase assay. In kind it is functional. The settings on record: 10 µM.
Experiment [6] has as its target T2, Arginase-2, mitochondrial (Homo sapiens) (UniProt P78540).
T2 sequence (whole entry): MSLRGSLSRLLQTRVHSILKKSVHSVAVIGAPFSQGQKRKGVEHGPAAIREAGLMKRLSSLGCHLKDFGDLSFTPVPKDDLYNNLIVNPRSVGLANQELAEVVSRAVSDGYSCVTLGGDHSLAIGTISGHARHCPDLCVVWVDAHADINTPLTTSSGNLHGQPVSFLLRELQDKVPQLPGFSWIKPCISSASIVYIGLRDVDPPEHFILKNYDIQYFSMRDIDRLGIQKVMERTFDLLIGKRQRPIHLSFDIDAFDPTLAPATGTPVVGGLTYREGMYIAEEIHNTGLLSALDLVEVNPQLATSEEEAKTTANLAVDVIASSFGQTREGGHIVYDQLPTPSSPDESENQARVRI
The experiment is described as follows: in vitro enzyme assay to detect the production of urea directly proportional to the activity of Arginase II. Also: in the data most compounds retested in dose-response had high values. In kind it is functional. The settings on record: 33.3 µM.

The target of experiment [7] is T3, Proteasome subunit beta (Trypanosoma cruzi) (UniProt O96673).
T3 sequence (whole entry): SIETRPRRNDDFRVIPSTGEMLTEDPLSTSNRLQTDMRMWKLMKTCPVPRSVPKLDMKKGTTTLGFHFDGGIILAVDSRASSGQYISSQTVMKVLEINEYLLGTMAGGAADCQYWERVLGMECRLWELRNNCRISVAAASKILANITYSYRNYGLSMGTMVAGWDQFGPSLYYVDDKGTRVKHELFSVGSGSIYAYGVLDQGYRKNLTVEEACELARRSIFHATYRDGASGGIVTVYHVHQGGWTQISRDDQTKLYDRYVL
The experiment is described as follows: Trypanosoma cruzi proteasome chymotrypsin-like activity (TcProtChymo) assay. Also: in the data most compounds retested in dose-response had high values. In kind it is functional. The settings on record: 9.37 µM.

The species entered for experiment [8] is Homo sapiens. The experiment is described as follows: To identify inhibition of the IFN signalling (Jak-Stat) pathway via expression of an eGFP reporter gene under the control of an IFN-stimulated response element (ISRE) containing MxA promoter. In kind it is functional. As to conditions: 30 µM. (In a reporter assay the amount or activity of a reporter protein is the signal.)

Experiment [9] deals with T4, Tyrosyl-tRNA synthetase, putative (Trypanosoma cruzi (strain CL Brener)) (UniProt Q4DSP6).
T4 sequence (whole entry): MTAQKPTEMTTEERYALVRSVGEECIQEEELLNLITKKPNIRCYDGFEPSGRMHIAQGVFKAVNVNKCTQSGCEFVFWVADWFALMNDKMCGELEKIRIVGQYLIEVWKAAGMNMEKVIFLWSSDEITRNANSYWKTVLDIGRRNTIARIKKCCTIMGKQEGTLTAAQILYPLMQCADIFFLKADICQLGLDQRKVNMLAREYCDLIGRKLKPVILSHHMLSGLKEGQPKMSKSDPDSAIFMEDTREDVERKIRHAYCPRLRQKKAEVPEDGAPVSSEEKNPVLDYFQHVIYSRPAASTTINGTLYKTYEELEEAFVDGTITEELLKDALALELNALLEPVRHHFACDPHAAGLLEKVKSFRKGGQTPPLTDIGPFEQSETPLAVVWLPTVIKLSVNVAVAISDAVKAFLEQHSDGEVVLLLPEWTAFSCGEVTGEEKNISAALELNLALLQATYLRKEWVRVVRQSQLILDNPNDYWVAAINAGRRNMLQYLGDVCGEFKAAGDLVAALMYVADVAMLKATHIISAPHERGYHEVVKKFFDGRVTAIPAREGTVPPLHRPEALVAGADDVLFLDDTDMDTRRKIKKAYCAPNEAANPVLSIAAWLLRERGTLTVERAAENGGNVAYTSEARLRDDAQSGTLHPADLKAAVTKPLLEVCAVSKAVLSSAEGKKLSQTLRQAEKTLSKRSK
The experiment in a line: Trypanosoma cruzi tyrosyl tRNA synthetase (TcYRS) _High Tyrosine SOP. Also: in the data most compounds retested in dose-response had high values. The settings on record: 30 µM. In kind it is functional.

Experiment [10] deals with T4, Tyrosyl-tRNA synthetase, putative (Trypanosoma cruzi (strain CL Brener)). The experiment is described as follows: Trypanosoma cruzi tyrosyl tRNA synthetase (TcYRS) SOP. In kind it is functional. As to conditions: 30 µM.
For experiment [11], the target named is Chromo domain-containing protein 1 (Saccharomyces cerevisiae (strain ATCC 204508 / S288c) (Baker's yeast)) (UniProt P32657). The experiment in a line: ScCHD-1 Enzyme Inhibition Assay. Also: in the data most compounds retested in dose-response had high values. In kind it is functional. As to conditions: 30 µM.
Chain of Chromo domain-containing protein 1 (Saccharomyces cerevisiae (strain ATCC 204508 / S288c) (Baker's yeast)) (P32657 whole entry, the tested form may be a part): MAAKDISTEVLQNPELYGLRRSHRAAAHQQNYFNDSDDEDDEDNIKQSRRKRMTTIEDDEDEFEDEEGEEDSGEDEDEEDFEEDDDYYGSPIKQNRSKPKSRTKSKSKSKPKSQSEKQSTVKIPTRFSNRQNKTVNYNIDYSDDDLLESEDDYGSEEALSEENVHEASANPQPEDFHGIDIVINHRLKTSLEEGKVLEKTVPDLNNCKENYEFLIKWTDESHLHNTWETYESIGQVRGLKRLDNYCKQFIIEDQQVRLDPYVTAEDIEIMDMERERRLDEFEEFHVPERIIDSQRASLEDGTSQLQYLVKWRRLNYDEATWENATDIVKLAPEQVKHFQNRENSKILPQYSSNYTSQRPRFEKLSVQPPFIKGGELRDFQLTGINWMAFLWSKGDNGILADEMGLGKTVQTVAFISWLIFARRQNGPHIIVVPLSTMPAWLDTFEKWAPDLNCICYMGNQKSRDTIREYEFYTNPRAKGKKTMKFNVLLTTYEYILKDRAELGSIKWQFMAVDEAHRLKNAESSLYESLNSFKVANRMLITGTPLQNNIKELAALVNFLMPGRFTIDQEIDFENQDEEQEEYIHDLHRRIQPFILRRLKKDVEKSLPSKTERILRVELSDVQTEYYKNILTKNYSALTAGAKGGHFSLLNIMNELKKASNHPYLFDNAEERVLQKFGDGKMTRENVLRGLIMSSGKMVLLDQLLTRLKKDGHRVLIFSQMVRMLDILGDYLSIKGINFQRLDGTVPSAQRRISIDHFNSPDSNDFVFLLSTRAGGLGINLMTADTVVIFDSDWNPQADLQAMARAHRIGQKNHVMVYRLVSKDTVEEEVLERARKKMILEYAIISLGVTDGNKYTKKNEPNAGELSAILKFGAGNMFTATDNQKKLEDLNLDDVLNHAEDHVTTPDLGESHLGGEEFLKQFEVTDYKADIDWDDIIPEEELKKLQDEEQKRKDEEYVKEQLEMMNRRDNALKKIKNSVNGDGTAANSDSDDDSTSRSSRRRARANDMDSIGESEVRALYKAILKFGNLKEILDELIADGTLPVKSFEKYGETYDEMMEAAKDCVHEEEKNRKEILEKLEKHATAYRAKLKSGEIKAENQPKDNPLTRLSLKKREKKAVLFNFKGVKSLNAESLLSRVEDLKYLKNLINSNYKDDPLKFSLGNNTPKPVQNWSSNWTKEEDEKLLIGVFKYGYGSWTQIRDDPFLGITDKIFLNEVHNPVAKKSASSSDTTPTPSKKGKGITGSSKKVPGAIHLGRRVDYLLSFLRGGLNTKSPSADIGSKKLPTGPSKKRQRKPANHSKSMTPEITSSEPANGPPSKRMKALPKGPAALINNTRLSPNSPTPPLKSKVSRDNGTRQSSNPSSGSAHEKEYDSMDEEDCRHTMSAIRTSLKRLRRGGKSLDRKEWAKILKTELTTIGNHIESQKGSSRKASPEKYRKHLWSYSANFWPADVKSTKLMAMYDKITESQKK

Chain of Sialic acid-binding Ig-like lectin 9 (Homo sapiens) (Q9Y336 whole entry): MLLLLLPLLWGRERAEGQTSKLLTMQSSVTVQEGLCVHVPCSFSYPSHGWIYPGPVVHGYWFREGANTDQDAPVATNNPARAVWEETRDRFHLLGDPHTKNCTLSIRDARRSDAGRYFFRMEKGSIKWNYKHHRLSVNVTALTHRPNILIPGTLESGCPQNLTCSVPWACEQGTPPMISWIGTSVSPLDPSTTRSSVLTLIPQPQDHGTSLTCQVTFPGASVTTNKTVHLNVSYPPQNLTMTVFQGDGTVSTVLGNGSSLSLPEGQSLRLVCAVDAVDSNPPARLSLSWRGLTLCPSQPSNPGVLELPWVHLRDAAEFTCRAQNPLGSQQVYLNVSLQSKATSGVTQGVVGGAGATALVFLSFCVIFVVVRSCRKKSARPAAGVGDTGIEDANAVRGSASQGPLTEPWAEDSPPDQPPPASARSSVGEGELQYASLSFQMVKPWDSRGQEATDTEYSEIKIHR
Chain of Protein translocase subunit SecA (Escherichia coli (strain K12)) (P10408 whole entry): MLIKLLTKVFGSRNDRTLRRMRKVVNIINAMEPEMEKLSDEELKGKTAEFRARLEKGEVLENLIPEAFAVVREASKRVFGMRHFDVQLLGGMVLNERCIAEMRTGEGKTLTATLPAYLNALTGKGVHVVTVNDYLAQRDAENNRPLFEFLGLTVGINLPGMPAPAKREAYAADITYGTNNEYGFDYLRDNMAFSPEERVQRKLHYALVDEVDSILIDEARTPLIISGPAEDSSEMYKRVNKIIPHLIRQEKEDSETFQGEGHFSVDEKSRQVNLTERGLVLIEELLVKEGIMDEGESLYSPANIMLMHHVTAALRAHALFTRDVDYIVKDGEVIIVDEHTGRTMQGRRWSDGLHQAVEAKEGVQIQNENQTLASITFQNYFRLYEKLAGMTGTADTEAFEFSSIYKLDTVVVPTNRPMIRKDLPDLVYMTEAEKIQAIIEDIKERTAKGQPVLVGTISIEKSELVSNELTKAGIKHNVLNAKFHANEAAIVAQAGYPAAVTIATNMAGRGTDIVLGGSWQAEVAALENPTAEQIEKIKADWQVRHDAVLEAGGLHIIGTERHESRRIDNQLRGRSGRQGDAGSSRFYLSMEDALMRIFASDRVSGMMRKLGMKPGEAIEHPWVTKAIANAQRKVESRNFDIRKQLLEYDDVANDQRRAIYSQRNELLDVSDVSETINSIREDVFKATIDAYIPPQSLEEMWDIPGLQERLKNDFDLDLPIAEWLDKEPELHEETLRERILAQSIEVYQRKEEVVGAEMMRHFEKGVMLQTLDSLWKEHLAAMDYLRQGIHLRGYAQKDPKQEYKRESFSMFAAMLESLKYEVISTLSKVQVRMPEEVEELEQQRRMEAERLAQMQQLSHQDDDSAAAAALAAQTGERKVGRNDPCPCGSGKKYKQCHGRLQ

With `COCC1CN(Cc2ccc(C)o2)Cc2cn(C)nc21` (stereo not given), the Percent Effect in experiment [1] was -1.58%; in [2] it was 10.7%; in experiment [3], -0.404%; in experiment [4], 16.5%; in experiment [5], -0.965%; in experiment [6], -18.5%. Besides, the Percent Effect was 5.13% in experiment [7]; -4.89% in experiment [8]; 10.4% in [9]; 20% in experiment [10]; -7.5% in experiment [11].

Consider `CC(C)(C)n1cc(C(=O)N2CCN(Cc3ccccc3F)CC2)cn1`, for which the Percent Effect was -2.41% in experiment [1]; 13.2% in experiment [2]; -1.01% in experiment [3]; 8.67% in experiment [4]; 4.89% in experiment [5]; 0.383% in experiment [6]. For the same molecule, the Percent Effect was 22.4% in experiment [7]; 10.5% in experiment [8]; 6.37% in [9]; 21.9% in experiment [10]; -11.6% in experiment [11].

In the case of `CC(=O)N1CCN(C(=O)c2cnn(-c3ccccc3Cl)c2)CC1`, the Percent Effect in [1] is -5.95%; in [2], 21.6%; in experiment [3] it was -7.37%; in [4], 17.5%; in [5], 6.32%; in experiment [6], -8.82%. The Percent Effect was 9.19% in [7]; 13.8% in experiment [8]; 8.37% in [9]; 18.5% in experiment [10]; -9.57% in [11].

Consider `Cc1cc(NC(=O)c2nc(N3CCCC3)ncc2Cl)nc(C(C)C)n1`, for which the Percent Effect in experiment [1] is -0.667%; in experiment [2] it was 5.41%; in experiment [3], -5.04%; in experiment [4], -2.54%; in experiment [5], -8.79%; in experiment [6] it was 3.33%. Also, the Percent Effect was found to be 17.2% in experiment [7]; 2.69% in experiment [8]; 9.9% in experiment [9]; 8.54% in experiment [10]; 0.666% in experiment [11].

`CSCC(C)(O)CNC(=O)c1cc(Br)ccc1Cl` (stereo not given): the Percent Effect was -6.56% in experiment [1]; 2.74% in experiment [2]; -10.3% in experiment [3]; 29.6% in experiment [4]; 9.01% in [5]; -4.54% in [6]. Further, the Percent Effect in experiment [7] is 18.1%; in experiment [8], 10.3%; in experiment [9] it was 3.23%; in experiment [10], 17.5%; in experiment [11], 34.8%.

As for `Cc1nc(CNC(=O)NCC(O)c2cccc(Cl)c2)cs1` (stereo not given), the Percent Effect in experiment [1] is -1.26%; in [2] it was 2.7%; in [3], -4.33%; in experiment [4], 3.81%; in experiment [5], -8.69%; in experiment [6], -4.29%. Moreover, the Percent Effect in [7] is 23.4%; in experiment [8], 6.47%; in [9] it was 0.529%; in [10], 4.88%; in [11] it was -3.89%.

Regarding `Cc1cc2c(cc1C)C(NCc1nnc3n1CCCCC3)CCCO2` (stereo not given), the Percent Effect in experiment [1] is 0.0306%; in experiment [2] it was 2.7%; in experiment [3], -8.53%; in [4], 10.2%; in [5], 6.94%; in experiment [6], 17.1%. Further, the Percent Effect in experiment [7] was 0.944%; in experiment [8], -23.2%; in experiment [9], 2.15%; in experiment [10] it was 6.17%; in [11], -5.02%.

Regarding `Cc1cc(C)n(CC2CCCN2C(=O)CCc2cscn2)n1` (stereo not given), the Percent Effect in experiment [1] is -2.42%; in [2] it was -5.26%; in experiment [3], 7.92%; in experiment [4], -2.27%; in experiment [5] it was 8.08%; in experiment [6], 1.92%. Further, the Percent Effect in experiment [7] is -4.51%; in [8] it was -4.45%; in experiment [9], -0.49%; in experiment [10] it was 0%; in [11] it was 1.57%.

`COc1cccc(CNC(=O)CC2CSc3ncc(C)c(=O)n32)c1` (stereo not given): the Percent Effect in experiment [1] was -1.02%; in [2], 15.6%; in [3], 31.4%; in experiment [4] it was -9.59%; in [5], -5.03%; in experiment [6], 3.23%. In addition, the Percent Effect in experiment [7] was 13.9%; in [8] it was 16.4%; in experiment [9] it was 5.29%; in [10] it was 3.85%; in [11], -9.11%.

Regarding `COCc1ccccc1CNc1nnc(C)c(C)c1C#N`, the Percent Effect was -6.03% in experiment [1]; 5.41% in [2]; -21.1% in experiment [3]; -1.29% in experiment [4]; -1.39% in [5]; 4.62% in [6]. Moreover, the Percent Effect in experiment [7] is 17.9%; in experiment [8] it was 30.3%; in [9], 4.95%; in experiment [10], 6.1%; in experiment [11], -2.15%.

Source of the values: ChEMBL document CHEMBL3988442, “University of Dundee, Small-Polar-MMV Screening Library” (2021).
